An excerpt weighted towards active compounds, which were near 2.1% of everything screened.
CHT inh: inhibits the human high affinity choline transporter | Q9GZV3 | CHT-expressing cells, membrane potential dye, choline response; stronger effect = lower value | B-score at 10 µM | 310,000 tested, 0.86% active | AID 488975;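 active means B-score over 3 SD under the library average, and starting fluorescence ratio not unusually high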;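 further: choline stimulus applied at its EC90 after an EC20 pre-addition; B-score computed on integrated fluorescence ratio after choline addition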
Target sequence (Q9GZV3 whole entry, looked up): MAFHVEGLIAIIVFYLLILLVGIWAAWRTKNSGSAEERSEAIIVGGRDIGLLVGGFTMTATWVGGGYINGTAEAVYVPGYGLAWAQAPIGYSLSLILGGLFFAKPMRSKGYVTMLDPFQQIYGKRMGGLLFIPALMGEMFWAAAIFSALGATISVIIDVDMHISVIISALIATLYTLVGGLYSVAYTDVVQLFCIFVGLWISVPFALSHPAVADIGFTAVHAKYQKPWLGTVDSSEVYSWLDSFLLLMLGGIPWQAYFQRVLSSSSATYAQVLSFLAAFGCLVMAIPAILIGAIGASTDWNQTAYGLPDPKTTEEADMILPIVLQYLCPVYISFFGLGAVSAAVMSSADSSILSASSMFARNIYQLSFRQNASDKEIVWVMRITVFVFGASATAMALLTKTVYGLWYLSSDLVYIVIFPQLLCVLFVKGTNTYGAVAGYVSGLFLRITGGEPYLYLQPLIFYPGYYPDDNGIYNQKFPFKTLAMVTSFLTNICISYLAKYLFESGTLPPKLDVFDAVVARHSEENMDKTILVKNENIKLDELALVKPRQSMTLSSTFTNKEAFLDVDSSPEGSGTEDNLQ
EP2 antag: blocks the human prostaglandin E2 receptor EP2. P43116. C6 glioma cells expressing human EP2, cAMP TR-FRET; cells stimulated with saturating PGE2. inhibition, % at 25 µM. 260,000 tested, 0.52% active. AID 1422;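 active means percent inhibition above 40 after rounding to a whole number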;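 further: rat C6 glioma host cells with rolipram phosphodiesterase inhibitor present; the protocol text gives 20 µM as final concentration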
EP2 modulator: modulators of human EP2 prostaglandin E2 receptor; P43116; induction, % at 25 µM; 260,000 tested, 0.83% active; AID 940; EP2-expressing cells, cAMP HTRF FRET, PGE2 co-stimulation;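 active means compounds whose cAMP rise, as percent of the full-agonist control response, exceeds 60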;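 further: rat C6 glioma line stably carrying human EP2 under a CMV promoter; the protocol text gives 20 µM as final concentration; 100% = response of wells given 1 µM PGE2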
CHT allo act: allosteric activators of human choline transporter CHT; AID 488977; Q9GZV3; B-score at 10 µM; CHT-expressing cells, membrane potential dye, choline EC20; stronger effect = higher value; LV-AA mutant CHT in HEK293 cells; 310,000 tested, 0.49% active;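 active means initial fluorescence not abnormally high and integrated response B-score, plate-corrected, over 3 SD above library mean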
CHT activ conf: confirmation of human choline transporter (CHT) activators; shares compounds with CHT allo act; CHT-expressing cells, membrane potential dye fluorescence (FDSS); % of choline EC20–EC90 response window; HEK293 expressing CHT LV-AA mutant; choline added at its EC20; activation, % at 10 µM; 2,500 tested, 91% active; AID 504833;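 active means primary screen active, with duplicate mean activation above negative control mean plus 3 SD, cut at about 11% in these data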
HEK293 MP dye: counter-screen for CHT activators: effect in parental HEK293 cells | shares compounds with CHT allo act | membrane potential dye fluorescence (FDSS); measured after EC20 choline addition | ratio readout change at 10 µM, hits read low | 2,500 tested, 62% active | AID 623908;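 active means duplicate-averaged ratio beyond 3 SD from buffer wells, up or down, though filed actives are nearly all decreases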
* = called active by the depositor; i = inactive; / = not tested or not shown.

SMILES | CHT inh | EP2 antag | EP2 modulator | CHT allo act | CHT activ conf | HEK293 MP dye
Cc1cccc2nc(CSc3ncccc3C(=O)O)cn12 | i | 4.6 | 18.2 | i | / | /
CCOC(=O)c1cn(CC2CC2)c2cc(F)c(F)cc2c1=O | i | 10.7 | 27.8 | 8.25* | 58.9* | -66.8*
O=C1CC2(CCN(C(=O)c3c(F)cccc3Cl)CC2)Oc2ccccc21 | i | / | / | 8.67* | -3.0 | i
Cc1ccc2c(CSc3nc4ccccc4c(=O)n3CCCO)cc(=O)oc2c1C | i | 14.5 | -22.5 | 6.87* | 14.7* | i
CCSc1nc(C)c(C(C)=O)cc1C#N | i | 6.7 | 30.5 | i | / | /
Cc1ccccc1-n1cnc2cc(NCc3cccs3)ccc21 | i | 2.6 | 4.6 | i | / | /
CCCC(c1nnnn1CCOC)N1CCN(C2CCCC2)CC1 (stereo unspecified) | / | 14.7 | 2.5 | / | / | /
CCOc1ccccc1NC(=O)Cn1c(C)nc2ccc(NC(=O)c3cccs3)cc2c1=O | / | 6.8 | -70.2 | / | / | /
Cc1nn(CC(=O)N2CCCC2)c(=O)c2cc3occc3n12 | / | 7.0 | -12.1 | / | / | /
COc1ccccc1Sc1nc(-c2ccccn2)ncc1OC | i | 7.2 | -24.1 | i | / | /
CC1CCN(c2nc3c(c(=O)[nH]2)CN(Cc2ccc4nccnc4c2)CC3)CC1 | / | 8.7 | 1.6 | / | / | /
CC1CC(C)CN(c2nc3c(c(=O)n(C)c(=O)n3C)n2CCSc2ncccn2)C1 (stereo unspecified) | i | 9.6 | 4.1 | i | / | /
O=C1OCCC1Sc1nc2ccccc2n1Cc1ccccc1 (stereo unspecified) | i | 9.9 | 23.5 | i | / | /
O=C(COC(=O)c1ccccc1Nc1ccccc1)c1ccccc1 | i | 5.7 | 22.5 | i | / | /
Cc1cc(C)n2nc(C(=O)N/N=C/c3ccco3)nc2n1 | i | 7.3 | 14.4 | 7.05* | 59.3* | -60.4*
Clc1ccc(-c2cn(-c3ccccc3)c3[n+]2CCS3)cc1 | i | 6.5 | 22.2 | i | 40.8* | -39.9*
COCC1CCN(Cc2c(C(=O)N3CCN(C4CCCCC4)CC3)nc3ccccn23)C1 (stereo unspecified) | i | / | / | i | / | /
COc1ccc(F)cc1C(=O)C1CCCN(Cc2cccn2-c2ccccn2)C1 (stereo unspecified) | i | 8.9 | -18.4 | 16.2* | 58.2* | i
CC1CC2c3ccccc3NC2C(=O)N1 (stereo unspecified) | / | 15.4 | -22.8 | / | / | /
COc1cccc(-c2nnn(CC(=O)NC3CCCCC3)n2)c1 | / | 5.9 | -75.2 | / | / | /
CC(C)(C(=O)N1CCC2(CC1)NC(=O)c1ccccc1N2)c1ccc(Cl)cc1 | / | 7.1 | -18.1 | / | / | /
CC(C)N(C(=O)COC(=O)[C@@H]1CC(O)CN1S(=O)(=O)c1ccc(C(C)(C)C)cc1)C(C)C (stereo partly specified) | i | 12.7 | -27.9 | 7.15* | 8.5 | i
CN(C(=O)c1cc(C2CC2)nc2ccccc12)c1nc2c(s1)CCc1occc1-2 | / | / | -1.5 | / | / | /
CCOc1ccc(Nc2cc(C)nc3ccc(C)cc23)cc1 | i | / | / | i | 35.2* | -47.1*
COc1ccc2cc(CN(Cc3ccccc3)Cc3nnnn3CC3CCCO3)c(=O)[nH]c2c1 (stereo unspecified) | / | 12.7 | -14.5 | / | / | /
SMILES | CHT inh | EP2 antag | EP2 modulator | CHT allo act | CHT activ conf | HEK293 MP dye
Cc1ccc2nc3c(cc(C#N)c(=N)n3Cc3cccnc3)c(=O)n2c1 | i | 2.5 | 9.5 | 8.52* | 41.1* | -27.6*
COc1ccc(NC(=O)NC2CC3CCCC(C2)N3Cc2ccc(C)cc2)cc1 (stereo unspecified) | / | 23.1 | -85.5 | / | / | /
CCCC(c1nnnn1Cc1ccc(F)cc1)N1CCN(C2CCCCC2)CC1 (stereo unspecified) | i | 7.6 | 11.6 | 10.2* | 36.4* | i
CCOC(=O)C(=O)Nc1sc(C(=O)Nc2cccc(C(F)(F)F)c2)c(C)c1C(=O)OC | / | 4.7 | 16.0 | / | / | /
Nc1cc2nc3ccccc3oc-2cc1=O | i | 42.0* | -40.0 | 6.78* | 12.9* | -37.9*
CCc1ccc(OCC(=O)N/N=C/c2cc([N+](=O)[O-])ccc2N2CCOCC2)cc1 | i | 8.8 | -37.4 | i | 23.4* | i
COc1ccc(OC)c(Nc2c3c(nc4ccccc24)CCC3)c1 | i | / | / | i | / | /
COc1ccc(CNCCC(c2ccc(OC(C)C)cc2)c2ccccc2OC)cc1 (stereo unspecified) | i | / | / | i | / | /
COc1ccc(Cl)cc1NC(=O)CN(C)C(=O)c1cc(-c2ccncc2)nc2ccccc12 | i | / | / | 7.75* | 49.3* | i
CCC(=O)N(CCC(c1ccc(C)cc1)c1ccco1)Cc1ccco1 (stereo unspecified) | i | 3.4 | 37.0 | 8.71* | 40.3* | i
Cc1cc(Oc2ccc(C)c(Cl)c2)nc(SCC(=O)c2ccccc2)n1 | i | 6.5 | 40.9 | 7.17* | 56.4* | i
CCC(c1nnnn1C(C)(C)C)N(Cc1ccc(OC)cc1)Cc1cc2cc(C)ccc2[nH]c1=O (stereo unspecified) | / | 14.4 | 58.2 | / | / | /
CCOc1ccc(S(=O)(=O)N2c3ccccc3CC2C)cc1 (stereo unspecified) | i | 8.4 | -16.2 | i | 39.2* | i
Clc1cnc(N/N=C/c2ccncc2)c(Cl)c1 | i | / | / | i | 36.6* | -44.1*
CCOC(=O)c1cn(CC)c2ccc(Br)cc2c1=O | i | 7.2 | 1.1 | i | 43.9* | -35.9*
CCCCC(c1nnnn1C1CCCC1)N1CCN(C2CCCC2)CC1 (stereo unspecified) | i | 15.5 | -1.7 | 6.59* | 42.8* | i
Cc1cc(C)nc(SCc2cc(=O)c(OC(=O)c3ccc(S(=O)(=O)N(C)C)cc3)co2)n1 | i | 10.4 | -4.2 | i | / | /
CCC(Sc1nc2cc(OC)c(OC)cc2c(=O)n1Cc1ccc(OC)cc1)C(=O)NCCOC (stereo unspecified) | i | 6.7 | 1.0 | 6.57* | 4.0 | i
C=CCN1C(c2ccc(OCC)cc2)=CS/C1=C(\C#N)c1nnc2n1CCCCC2 | i | 13.5 | -20.4 | 9.18* | 26.0* | i
Cn1c(N)c(C(=O)COc2ccc(C#N)cc2)c(=O)n(C)c1=O | i | 8.0 | -1.8 | i | 38.5* | -36.4*
CCOC(=O)C(=O)Nc1nnc(-c2cccnc2)s1 | / | 6.8 | 30.9 | / | / | /
COc1ccc(OC)c(CN(CCN(C)C)Cc2ccncc2)c1 | / | 3.0 | -14.3 | / | / | /
O=c1[nH]c2cc3c(cc2cc1CN(CC1CCCO1)S(=O)(=O)c1ccc(F)cc1)OCCO3 (stereo unspecified) | / | 7.1 | 16.9 | / | / | /
CCN1CCc2c(sc(NC(=O)CN3C(=O)c4ccccc4C3=O)c2C(N)=O)C1 | i | 1.2 | 9.7 | i | / | /
CCCC(=O)N1CCC(c2nc3c(nnn3Cc3cc(C)ccc3C)c(=O)[nH]2)CC1 | / | 5.7 | 12.7 | / | / | /
Cc1ccc2nc(N3C(=O)C(O)=C(C(=O)c4ccco4)C3c3ccco3)sc2c1 (stereo unspecified) | / | 35.4 | 11.8 | / | / | /
Cc1cc(C)n2nc(C(=O)Nc3cccnc3)nc2n1 | i | 8.1 | 7.9 | 8.69* | 47.2* | -48*
